The source of these data is PubChem BioAssay (EPA / NIEHS).

The source made the active and inactive calls. How the source made its calls: active means hit-call score of the fitted dose curve at least 0.9, where 1 is the maximum; inconclusive means response in the unintended direction; inactive means score below 0.9.

This assay deals with Estrogen receptor (Homo sapiens) (UniProt P03372). As to the kind of experiment: OT_ER_ERaERa_1440: Odyssey Thera (OT) 24-hour HEK293T Protein-Complementation Assay for Estrogen Receptor-alpha/-alpha Homodimer (AID 2283349).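 Further: hits raise fluorescence above DMSO for agonists and antagonists alike.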 On the procedure: OT_ER_ERaERa_1440 is a cell-based assay that uses HEK293T, a human kidney cell line, with measurements taken at 24 hours after chemical dosing in a 384-well plate.OT_ER_ERaERa_1440 is one of one assay component(s) measured or calculated from the OT_ER_ERaERa_1440 assay. It is designed to make measurements of protein fragment complementation, a form of binding reporter, as detected with fluorescence intensity signals by Protein-fragment Complementation technology.Data from the assay component OT_ER_ERaERa_1440 was analyzed into 1 assay endpoint. This assay endpoint, OT_ER_ERaERa_1440, was analyzed in the positive analysis fitting direction relative to DMSO as the negative control and baseline of activity. Using a type of binding reporter, measures of receptor for gain-of-signal activity can be used to understand the binding at the pathway-level as they relate to the gene ESR1. Furthermore, this assay endpoint can be referred to as a primary readout, because the performed assay has only produced 1 assay endpoint. To generalize the intended target to other relatable targets, this assay endpoint is annotated to the nuclear receptor intended target family, where the subfamily is steroidal.
Sequence of Estrogen receptor (Homo sapiens) (P03372 whole entry, looked up, the tested form may be a part): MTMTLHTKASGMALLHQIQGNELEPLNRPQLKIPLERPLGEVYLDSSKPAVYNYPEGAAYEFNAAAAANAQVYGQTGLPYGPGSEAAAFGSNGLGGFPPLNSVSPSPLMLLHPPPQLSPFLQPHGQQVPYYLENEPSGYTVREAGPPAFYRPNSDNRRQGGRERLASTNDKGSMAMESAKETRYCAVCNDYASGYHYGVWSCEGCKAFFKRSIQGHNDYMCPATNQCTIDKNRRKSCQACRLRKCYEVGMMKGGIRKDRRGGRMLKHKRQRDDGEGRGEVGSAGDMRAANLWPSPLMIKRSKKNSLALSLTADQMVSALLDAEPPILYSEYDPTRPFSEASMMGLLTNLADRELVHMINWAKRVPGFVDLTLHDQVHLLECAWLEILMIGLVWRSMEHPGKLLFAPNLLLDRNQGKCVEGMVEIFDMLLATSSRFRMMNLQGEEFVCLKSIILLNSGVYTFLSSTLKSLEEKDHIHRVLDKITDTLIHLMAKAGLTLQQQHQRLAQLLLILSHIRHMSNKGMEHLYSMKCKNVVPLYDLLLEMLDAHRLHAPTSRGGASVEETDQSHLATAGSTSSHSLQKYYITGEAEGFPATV
Protein-fragment complementation assay, or PCA, is a method for the identification and quantification of protein-protein interactions. In the PCA, the proteins of interest ("bait" and "prey") are each covalently linked to fragments of a third protein (e.g. DHFR, which acts as a "reporter"). Interaction between the bait and the prey proteins brings the fragments of the reporter protein in close proximity to allow them to form a functional reporter protein whose activity can be measured. The OT ER alpha / ER alpha assay is a homodimer PCA of the ligand binding domain (amino acids 310-547) of human ER alpha stably expressed in HEK293T cells. […] Fluorescent signal in the basal state of the assay is very low and is primarily punctuate and cytoplasmic. Modulation of this assay is quantified as an increase in mean fluorescence intensity in the nucleus (for agonists) or in the nucleus and cytoplasm (antagonists) relative to vehicle controls, and can be quantified on a high content imaging device or a laser scanning cytometer. The latter instrument is favored for this assay because of the rapid mode of data acquisition, the ability to acquire data from the entire cell population in a well (as opposed to a fraction of the well on the high content devices) and the larger dynamic range typically achieved with this instrument. To assess sensitivity of the ER alpha/ER alpha LBD assay to ligand, cells were treated with the ER agonist 17 beta-estradiol (E2) in 10-point concentration- response format for 24 hours and monitored response on a laser scanning plate cytometer (Acumen eX3; TTP Lab Tech).
`COP(=S)(OC)Oc1ccc(SC)c(C)c1`: the call was inactive.

Consider `CC(C)OC(=O)Nc1cccc(Cl)c1`, for which the molecule was called inactive.

For the molecule `COc1nn(CSP(=S)(OC)OC)c(=O)s1`, the molecule was called inactive.

For the molecule `CC[C@H](C)[C@H]1O[C@]2(C=C[C@@H]1C)C[C@@H]1C[C@@H](C/C=C(\C)[C@@H](O[C@H]3C[C@H](OC)[C@@H](O[C@H]4C[C@H](OC)[C@@H](O)[C@H](C)O4)[C@H](C)O3)[C@@H](C)/C=C/C=C3\CO[C@@H]4[C@H](O)C(C)=C[C@@H](C(=O)O1)[C@]34O)O2` (tested in a mixture with another compound), the outcome was inactive.

For `O=C1c2ccccc2C(=O)N1SC(Cl)(Cl)Cl`, the call was inactive.

Regarding `CC1(c2ccc(Oc3ccccc3)cc2)OC(=O)N(Nc2ccccc2)C1=O` (stereo not given), the molecule was classed as inactive.

As to `CN1CSC(=S)N(C)C1`, the molecule was classed as inactive.

In the case of `O=[N+]([O-])/N=C1\NCCN1Cc1ccc(Cl)nc1`, the result was inactive.

On to `CCN(CC)C(=O)SCc1ccc(Cl)cc1`, for which the outcome was inactive.

On to `CNC(=O)CSP(=S)(OC)OC`, for which the call was inactive.

As to `CNC(=O)Oc1cccc(N=CN(C)C)c1`, the result was inactive.

Regarding `CCc1ccc(C(=O)NN(C(=O)c2cc(C)cc(C)c2)C(C)(C)C)cc1`, the result was inactive.

As for `CCCN(CCC)c1c([N+](=O)[O-])cc(C(F)(F)F)cc1[N+](=O)[O-]`, the outcome was inactive.

As for `N#CN`, the molecule was called inactive.

With `COP(=O)(OC)OC=C(Cl)Cl`, the call was inactive.

In the case of `CC(C)(C)C(O)/C(=C\c1ccc(Cl)cc1Cl)n1cncn1` (stereo not given), the call was inactive.

For `O=S1OCC2C(CO1)C1(Cl)C(Cl)=C(Cl)C2(Cl)C1(Cl)Cl` (stereo not given), the outcome was inactive.

As for `CNC(=O)Oc1ccccc1OC(C)C`, the molecule was classed as inactive.

As for `N#Cc1c(Cl)c(Cl)c(Cl)c(C#N)c1Cl`, the call was inactive.

For the molecule `O=[N+]([O-])c1c(Cl)c(Cl)c(Cl)c(Cl)c1Cl`, the molecule was classed as inactive.

As for `CCOCN(C(=O)CCl)c1c(C)cccc1CC`, the result was inactive.

With `CC(C)N(C(=O)COc1nnc(C(F)(F)F)s1)c1ccc(F)cc1`, the outcome was inactive.

In the case of `CCOC1Oc2ccc(OS(C)(=O)=O)cc2C1(C)C` (stereo not given), the result was inactive.

With `CC1(C)C(C=C(Cl)Cl)C1C(=O)OC(C#N)c1ccc(F)c(Oc2ccccc2)c1` (stereo not given), the call was inactive.

Turning to `O=C(Nc1ccccc1)Nc1cnns1`, the call was inactive.

Turning to `O=C(NC(=O)c1c(F)cccc1F)Nc1ccc(OC(F)(F)C(F)OC(F)(F)F)c(Cl)c1` (stereo not given), the result was inactive.

For the molecule `Clc1ccccc1-c1nnc(-c2ccccc2Cl)nn1`, the result was inactive.

For `OCCOc1ccccc1`, the call was inactive.

With `CCC(C)(C)C(=O)OC1=C(c2ccc(Cl)cc2Cl)C(=O)OC12CCCCC2`, the result was inactive.

As to `CNC(=O)/C=C(\C)OP(=O)(OC)OC`, the call was inactive.

With `C#CCN1C(=O)COc2cc(F)c(N3C(=O)C4=C(CCCC4)C3=O)cc21`, the outcome was inactive.

With `CCC(C)(NC(=O)c1cc(Cl)c(C)c(Cl)c1)C(=O)CCl` (stereo not given), the molecule was classed as inactive.

Take `C[C@H]1[C@H](c2ccc(Cl)cc2)SC(=O)N1C(=O)NC1CCCCC1`: the call was inactive.

Take `CCC(C)Nc1c([N+](=O)[O-])cc(C(C)(C)C)cc1[N+](=O)[O-]` (stereo not given): the result was inactive.

On to `Cc1[nH]c(=O)n(C(C)(C)C)c(=O)c1Cl`, for which the result was inactive.
